Screens deposited in PubChem BioAssay by several laboratories.
Only some compounds are listed: those with a hit (about 3.6% of all), similar ones and a draw of the others.
CF NFkB inh: inhibitors of PAF-induced NF-kB signaling, primary screen, cell-based, GFP fluorescence, uHTS | KKLEB NF-kB-GFP reporter, GFP fluorescence overnight | inhibition, % at 5 µM | actives 0.86% (n = 360,000) | AID 588850, 2011;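 active means at least 50% inhibition at 5 µM, scaled per plate between neutral and stimulator controls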;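 further: PAF is a Pseudomonas aeruginosa culture filtrate used as stimulus; plate controls were PAF-stimulated DMSO wells for no effect and unstimulated DMSO wells for full effect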
LGR2 antag: inhibitors of bursicon-induced LGR2 CRE-luciferase signal, primary screen, cell-based, HEK293, CRE-luciferase reporter, bursicon stimulation | inhibition, % at 9.99 µM | actives 0.35% (n = 380,000) | bursicon-stimulated, 4 h | Drosophila bursicon receptor LGR2 (rickets);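 active means drop in luminescence signal, shown as inhibition above about 50% in the replicate tests, limit read from the data, passing the limit was not always enough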;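 further: agonist challenge used bursicon conditioned medium at about half maximal strength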
Peg3 promoter: Peg3 promoter-driven luciferase inhibitors, primary screen, cell-based, HeLa, luciferase luminescence; HeLa PEG-Prom luciferase reporter, overnight; inhibition, % at 20 µM; actives 1.7% (n = 360,000);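 active means inhibition of at least 50% at 20 µM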
HSP90 refold inh: HSP90 inhibitors, primary screen, cell lysate, luminescence; Heat shock protein HSP 90 (rabbit reticulocyte lysate; luciferase refolding); Rabbit reticulocyte lysate, luciferase refolding luminescence, 3 h; actives 0.91% (n = 290,000); inhibition, % at 5.6 µM;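 active means inhibition above the screen-wide mean plus 3 SD, computed separately per campaign, cut at about 16% in these data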;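 further: 0% = DMSO wells and 100% = 60 µM geldanamycin wells; inhibitors lower the luminescence because luciferase stays unfolded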
Mdm2-MdmX inh: inhibitors of human Mdm2-MdmX association, primary screen, cell-based, luminescence, split luciferase, SaOS-2, uHTS | actives 3% (n = 330,000) | Protein Mdm4 (Homo sapiens) + E3 ubiquitin-protein ligase Mdm2 (Homo sapiens), … | inhibition, % at 8 µM | SaOS-2 split-luciferase Mdm2/MdmX complementation;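 active means inhibition of at least 50% at 8 µM in the primary screen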
Target sequence (O15151 whole entry, looked up): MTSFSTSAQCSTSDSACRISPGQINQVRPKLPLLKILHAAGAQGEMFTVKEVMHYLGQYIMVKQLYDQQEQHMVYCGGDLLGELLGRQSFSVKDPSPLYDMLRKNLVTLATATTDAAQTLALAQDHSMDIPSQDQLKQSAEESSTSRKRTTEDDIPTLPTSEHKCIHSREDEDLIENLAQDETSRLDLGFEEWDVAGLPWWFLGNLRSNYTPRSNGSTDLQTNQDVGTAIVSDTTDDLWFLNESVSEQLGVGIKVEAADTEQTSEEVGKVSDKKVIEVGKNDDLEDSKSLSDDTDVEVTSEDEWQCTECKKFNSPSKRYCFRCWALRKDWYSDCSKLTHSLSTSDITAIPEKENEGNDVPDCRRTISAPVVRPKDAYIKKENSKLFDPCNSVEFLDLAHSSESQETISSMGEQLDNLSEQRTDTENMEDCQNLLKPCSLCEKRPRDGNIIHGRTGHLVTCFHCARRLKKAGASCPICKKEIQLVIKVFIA
Target sequence (Q00987 whole entry, looked up): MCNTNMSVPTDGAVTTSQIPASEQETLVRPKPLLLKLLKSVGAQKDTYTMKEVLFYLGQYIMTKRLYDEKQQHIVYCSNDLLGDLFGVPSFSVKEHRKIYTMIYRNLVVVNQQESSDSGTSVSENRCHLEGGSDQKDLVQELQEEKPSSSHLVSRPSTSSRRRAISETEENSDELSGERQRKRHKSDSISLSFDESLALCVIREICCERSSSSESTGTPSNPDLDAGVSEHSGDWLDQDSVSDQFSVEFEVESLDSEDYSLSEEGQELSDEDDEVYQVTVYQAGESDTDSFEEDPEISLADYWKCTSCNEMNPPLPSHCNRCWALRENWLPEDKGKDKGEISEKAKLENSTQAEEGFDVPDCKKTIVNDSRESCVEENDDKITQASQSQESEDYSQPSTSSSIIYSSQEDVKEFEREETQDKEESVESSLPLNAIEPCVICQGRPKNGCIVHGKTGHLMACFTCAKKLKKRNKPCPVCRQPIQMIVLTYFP
KKLEB cytotox: cytotoxicity in KKLEB CF airway cells, primary screen, cytotoxicity control for CF NF-kB inhibitor project, cell-based, uHTS, fluorescence assay plates; KKLEB CF airway cells viability, ATPlite luminescence, overnight; stronger effect = lower value; cells stimulated with P. aeruginosa culture filtrate; activity change (cytotoxicity), % at 5 µM; actives 0.36% (n = 360,000);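 active means corrected activity change at or below -50% at 5 µM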
Mdm2 MdmX conf: Mdm2-MdmX complex disruptors, retested hits, confirmation, luminescence, single concentration | shares compounds with Mdm2-MdmX inh | Mdm2-MdmX binding, luminescent assay | inhibition, % at 8 µM | actives 55% (n = 10,000); in the data active means inhibition above about 40%
FLuc counter: full-length luciferase signal inhibition, confirmation, counter-screen for Mdm2/MdmX interaction inhibitor project, cell-based, single concentration, SaOS-2. shares compounds with Mdm2-MdmX inh. inhibition, % at 8 µM. SaOS-2 full-length luciferase counterscreen, luminescence. actives 77% (n = 6,200);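 active means mean inhibition at 8 µM reaching about 37%, which flags the compound as non-specific, limit read from the data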;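 further: p53-null SaOS-2 cells with luciferase driven by a doxycycline-inducible promoter; compound on cells about two nights before reading with doxycycline added after day one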
* marks the source's active call; other numbers are inactive results; / = not tested or not shown; ! = a repeat was not active.

SMILES | CF NFkB inh | LGR2 antag | Peg3 promoter | HSP90 refold inh | Mdm2-MdmX inh | KKLEB cytotox | Mdm2 MdmX conf | others
COc1ccc(CN(C)C[C@@H]2Oc3ccc(NS(=O)(=O)c4cccs4)cc3CC(=O)N([C@H](C)CO)C[C@@H]2C)cc1 | / | 1.9 | / | / | / | / | /
CCc1nc(Nc2ccc(O)cc2)c2oc3ccccc3c2n1 | -20.6 | -15.6 | 17.8 | 4.6 | 51.4* | -6.2 | 2.0
CCC(=O)N1CC2(CCN(Cc3ccncc3)CC2)c2c(n(C)c3cc(OC)ccc23)[C@H]1CO | / | -9.5 | / | / | / | / | /
Cn1nnnc1N=N/C(=N/Nc1ccccc1)c1ccccc1 | 30.4 | -13.9 | 52.1* | -4.7 | 86.1* | -27.0 | 85.2* | FLuc counter=49.4*
O=C(Cn1cnc2sc(-c3ccccc3)cc2c1=O)NCc1ccccc1 | 17.3 | 5.9 | 2.8 | 1.1 | 77.5* | -17.6 | 55.8* | FLuc counter=56.0*
CCOC(=O)CNC(=O)c1sc(NC(=O)/C=C/c2ccccc2)nc1C | -15.6 | -1.0 | -7.8 | 3.4 | 68.8* | 0.6 | 12.2
O=C(Nc1ccc(-c2nc3cc(NC(=O)c4cccs4)ccc3o2)cc1)c1cccs1 | 8.2 | 1.8 | 49.8 | -1.9 | 59.8* | 6.9 | 23.3
CC(C)NC(=O)Nc1ccc2c(c1)C(=O)N([C@@H](C)CO)C[C@H](C)[C@@H](CN(C)S(=O)(=O)c1cn(C)cn1)OCCCC[C@H](C)O2 | / | 17.7 | / | / | / | / | /
COc1ccccc1Nc1nc(NCC(C)C)nc(N)c1[N+](=O)[O-] | 55.2* | 3.8 | 44.6 | 4.5 | 62.0* | -14.3 | 46.7* | FLuc counter=59.1*
COc1ccc2sc(-c3ccccc3OC)c(-c3ccc(SC)cc3)c2c1 | / | -29.7 | / | / | / | / | /
O=C(Nc1ccccc1F)N[C@@H]1CC[C@@H](CCNS(=O)(=O)c2ccc(F)cc2)O[C@H]1CO | / | -23.3 | / | / | / | / | /
CCCCCCCCCCCCCCCC[n+]1cccc(C(=O)N(CC)CC)c1 | 91.1*! | -2.0 | 105.3* | 0.6 | 77.1* | -93.2*! | 66.5* | FLuc counter=17.8
C=CC(=O)Nc1ccc(CN2C(=O)N(c3c(Cl)c(OC)cc(OC)c3Cl)Cc3cnc(NCCCCN(CC)CC)nc32)cc1 | 33.8 | / | 52.2* | / | 70.9* | -35.0 | 45.4* | FLuc counter=55.0*
C[C@@H]1CN([C@@H](C)CO)C(=O)Cc2cc(NC(=O)Nc3ccccc3)ccc2O[C@H]1CN(C)S(=O)(=O)c1ccccc1 | / | -0.2 | / | / | / | / | /
O=C(NNC1=C(C(=O)C(F)(F)F)CCC1)c1cccc(Cl)c1 | -1.6 | / | -10.1 | 5.5 | 61.4* | 5.8 | 36.4 | FLuc counter=64.8*
C[C@@H]1CN([C@@H](C)CO)C(=O)c2cc(C3=CCCC3)cnc2O[C@@H]1CN(C)C(=O)C1CCOCC1 | / | -3.5 | / | / | / | / | /
CCn1cc(C(=O)NCCCN2CCCC2)c(=O)c2cc(S(=O)(=O)N3CCc4ccccc4C3)ccc21 | -8.1 | / | 13.6 | 4.9 | 26.2 | 6.3 | /
CC(C)(C)OC(=O)NCc1ccc(CNC(=O)c2nc[nH]c2C(=O)NCc2ccc(CNC(=O)OC(C)(C)C)cc2)cc1 | 0.7 | 7.0 | 25.7 | / | 16.8 | 22.7 | /
CCOC(=O)Nc1nc(-c2ccccc2)c(C(=O)c2ccc(Cl)cc2)s1 | 46.0 | / | 9.8 | 4.1 | 65.8* | -18.7 | 59.9* | FLuc counter=105.6*
Cc1ccc(Cl)cc1NC1=C/C(=N\S(=O)(=O)c2cccs2)c2ccccc2C1=O | 91.9* | 105.5* | 109.6* | 7.5 | 80.6* | -104.6* | 99.8* | FLuc counter=52.3*
Cc1cccc(/C=N/NC(=O)Cc2ccc(Cl)cc2)c1O | 19.5 | 20.2 | 6.7 | -4.3 | 64.5* | -9.6 | 42.0* | FLuc counter=29.9
COc1ccc(-c2sc3cc(OC)c(OC)cc3c2C#CCCO)cc1 | 11.4 | 0.0 | -4.8 | / | 37.2 | -10.6 | /
COc1cc(CC(=O)OCC(=O)c2ccc3c(c2)OCCO3)cc(OC)c1OC | 8.1 | / | -42.5 | 2.4 | 66.3* | 0.6 | 53.8* | FLuc counter=101.1*
COc1cccc(N2CCN(C(=O)c3ccc(CS(=O)c4ccccc4Cl)o3)CC2)c1 (stereo not drawn) | 48.5 | -4.9 | -6.6 | -0.1 | 70.1* | -17.3 | 50.8* | FLuc counter=102.2*
COc1ccc(NC(=O)Nc2ccc3c(c2)C(=O)N([C@@H](C)CO)C[C@@H](C)[C@@H](CN(C)Cc2ccccc2)O3)cc1 | / | -5.8 | / | / | / | / | /
SMILES | CF NFkB inh | LGR2 antag | Peg3 promoter | HSP90 refold inh | Mdm2-MdmX inh | KKLEB cytotox | Mdm2 MdmX conf | others
C[C@@H]1CN([C@H](C)CO)C(=O)Cc2cc(NC(=O)Cn3cnnn3)ccc2O[C@H]1CN(C)S(=O)(=O)c1cccs1 | / | 16.3 | / | / | / | / | /
O=C(Nc1ccc(Cl)cn1)Nc1ccc(Cl)cn1 | -2.4 | -19.3 | -47.1 | 0.3 | 10.7 | -13.9 | /
CCN1CCCC1CN(Cc1cc2ccc(C)cc2[nH]c1=O)C(=S)Nc1cccc(OC)c1 (stereo not drawn) | -28.9 | 7.9 | 1.4 | 5.7 | 39.7 | -7.2 | /
Cc1ccc(Sc2c([N+](=O)[O-])c(=O)n(C)c3ccccc23)cc1 | 2.1 | -2.4 | 44.6 | 4.3 | 50.6* | -2.2 | 14.3
CCCC#Cc1cnc2c(c1)C(=O)N([C@@H](C)CO)C[C@@H](C)[C@@H](CN(C)Cc1ccncc1)O2 | / | -8.0 | / | / | / | / | /
COc1cccc(F)c1C(C[N+](=O)[O-])c1c(N)n(C)c(=O)n(C)c1=O (stereo not drawn) | 32.6 | 63.9* | 104.2* | -5.6 | 95.4* | -13.8 | 45.1* | FLuc counter=36.3*
CCn1c2ccccc2c2cc(NC(=O)COc3ccccc3OC)ccc21 | 28.0 | 2.3 | 23.1 | 4.2 | 38.1 | -11.7 | /
CCOC(=O)c1cnc(SC)nc1Sc1ccccc1Cl | 12.4 | / | 8.0 | 2.1 | 10.7 | -10.6 | /
C=CCNc1nc(Cl)nc(Nc2ccc([N+](=O)[O-])cc2)n1 | -0.6 | -12.9 | 20.0 | -3.0 | 20.8 | 4.4 | /
Cc1noc(C)c1NC(=O)N(C)C[C@H]1Oc2ccc(NS(=O)(=O)c3cn(C)cn3)cc2CC(=O)N([C@@H](C)CO)C[C@H]1C | / | -5.5 | / | / | / | / | /
